An excerpt weighted towards active compounds, which were near 21% of everything screened.
CHX counter = affects cycloheximide protein synthesis inhibition readout, counter-screen | max response, % | actives 12% (n = 300,000) | cell reporter, cycloheximide protein synthesis inhibition counterscreen; in the data active = max response mostly above about 13%, no sharp cut-off; inactive = mostly below about 14%; also: read at 38.3 µM for the half of the compounds with a filed dose
Pf growth 96h = P. falciparum growth inhibition at 96 hour, primary screen for plastid delayed-death inhibitors. P. falciparum luciferase reporter growth, 96 h. actives 6.9% (n = 320,000). Potency, µM (highest dose often 28.7 µM), hits mostly inhibitors
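Luminescence readout: decreased luciferase signal marks inhibited growth of reporter-expressing P. falciparum in infected red cells (2% hematocrit, 0.05% parasitemia final), exposed to compound two generations (96 h, 37 C, 5% CO2).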
Pf growth 48h = P. falciparum growth inhibition at 48 hours (one generation) | Potency, µM (top dose mostly 28.7 µM), most hits filed as inhibitors | P. falciparum luciferase growth in erythrocytes, 48 h | actives 5.9% (n = 310,000)
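In quantitative HTS format, infected erythrocytes bearing luciferase-reporter parasites were treated for a single generation at 37 C. Luminescence after adding detection reagent served as the growth measure.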
Shiga toxin inh = inhibitors of Shiga toxin in Vero cells; Vero cells, Shiga toxin protein synthesis inhibition reporter; inhibition, % at 38.7 µM; actives 9.2% (n = 290,000); AID 2315; in the data active = inhibition mostly above about 28%, no sharp cut-off; inactive = mostly below about 43%
HCV inh = blocks hepatitis C virus. Huh7.5.1 HCVcc-Cre infection, luciferase reporter, 44 h. Potency, µM (series often up to 41.8 µM), actives largely listed as inhibitors. actives 3.4% (n = 340,000). AID 651820
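Cells (1,000/well) were plated 4 h before compound, then infected with HCVcc-Cre virus (~0.5 moi). After 44 h further culture, infection was read as luciferase luminescence following a 15 min substrate incubation at room temperature.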
HCMV inh = blocks human cytomegalovirus replication. HFF cells, HCMV-luciferase reporter, 72 h; hits give low values. AID 1259415. activity change, negative = inhibition, % at 57.5 µM. actives 4.5% (n = 410,000); in the data active = activity change below about -60%; inconclusive = no clear call, values can overlap the other calls; inactive = above about -39%
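After 16 h attachment at 37C, HFF cells received test compound and HCMV-luciferase (1 PFU/cell); reporter luminescence read 72 h later, data normalized against buffer-only and known inhibitor Salinomycin.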
Each line names hits and unclear results; the compound was inactive in the other large screens; ! = a repeat was not active. Unless noted, calls follow the shape of the dose curve; as a rule, active = well fitted inhibition curve with a large enough effect; inconclusive = small, poorly fitted or top-dose-only effect, or another doubt; inactive = no such curve, though single readings can be large or run the other way.

CCc1nnc(NC(=O)COc2ccc([N+](=O)[O-])cc2)s1	none
COc1ccc(S(=O)(=O)N2CCOC2CNC(=O)C(=O)NCCc2ccc(OC)c(OC)c2)cc1C (stereo unspecified)	Pf growth 96h inconclusive, HCV inh 11µM
O=C(CNC(=O)c1ccccc1Br)N/N=C/c1ccco1	none
O=C1c2ccccc2C(c2nnnn2Cc2ccccc2)N1CCc1ccc(O)cc1 (stereo unspecified)	none (no result: CHX counter, Pf growth 96h, Pf growth 48h, Shiga toxin inh, HCV inh)
COc1cc(NC(=O)Nc2cc(C)on2)cc(OC)c1OC	none
Cc1sc2nc(-c3cccs3)nc(N3CCCN(C)CC3)c2c1C	Pf growth 96h inconclusive, Pf growth 48h 10µM (no result: HCV inh, HCMV inh)
O=C(NNC(=S)NC(=O)c1sc2ccccc2c1Cl)c1ccc(Cl)cc1	CHX counter 14, HCV inh inconclusive
Cc1ccc(C(CC(=O)N2CCCC2)c2ccccc2)c(O)c1 (stereo unspecified)	Pf growth 96h inconclusive, HCMV inh inconclusive
COCCn1c(=N)c(C(=O)NCC2CCCO2)cc2c(=O)n3ccccc3nc21 (stereo unspecified)	none (no result: CHX counter, Pf growth 96h, Pf growth 48h, Shiga toxin inh, HCV inh)
CCOc1ccc2[nH]c3c(N4CCN(C(=O)c5ccco5)CC4)ncnc3c2c1	Pf growth 96h 12µM, Pf growth 48h inconclusive
COCCn1c(C)cc(O)c(C(c2ccccc2)N2CCN(c3ccccc3F)CC2)c1=O (stereo unspecified)	none (no result: CHX counter, Pf growth 96h, Pf growth 48h, Shiga toxin inh, HCV inh)
CCCn1c(O)c(N=NC(=O)CNC(=O)c2ccncc2)c2ccccc21	none
CCCCOc1cc(C(=O)NCCN(CC)CC)c2ccccc2n1	Pf growth 96h 10.4µM, Pf growth 48h 13.1µM
CC(=O)N(C)c1ccc(NC(=O)Nc2ccc(C)c(C)c2)cc1	CHX counter 12.1, Pf growth 96h inconclusive, HCV inh inconclusive
CCOC(=O)c1cc(S(=O)(=O)N2CCN(c3ccc(F)cc3)CC2)[nH]n1	none (no result: CHX counter, Pf growth 96h, Pf growth 48h, Shiga toxin inh, HCV inh)
O=C(NNC(=O)c1ccc(NC(=O)c2ccccc2)cc1)c1ccc(F)cc1	none
Nc1c(C(=O)C2CC2)sc2nc3c(cc12)CCC3	CHX counter 43, Shiga toxin inh 66
COc1ccc(-c2nc3ccccn3c2CN2CCN(c3ccccc3F)CC2)cc1	Pf growth 96h inconclusive, Pf growth 48h inconclusive, HCV inh inconclusive, HCMV inh -61
Cc1ccc(-n2ncc3c2CCCC3NC(=O)CSc2ccccn2)cc1C (stereo unspecified)	none (no result: HCV inh)
O=[N+]([O-])c1ccc(N2CCN(C(=S)Nc3cccc(F)c3)CC2)cc1	Pf growth 48h 3.3µM, HCV inh inconclusive
Cc1sc2ncn(/N=C/c3ccco3)c(=O)c2c1C	CHX counter 39, Shiga toxin inh 54, HCMV inh inconclusive
CCN(CC)c1ccc(NC(=O)c2cccn2-c2nnc(N3CCCCC3)s2)c(C)c1	none (no result: CHX counter, Pf growth 96h, Pf growth 48h, Shiga toxin inh, HCV inh)
O=C(/C=C/c1ccco1)NCc1ccc2c(c1)OCO2	none
CCc1cccc(C)c1NC(=O)CSc1nnc(CC)n2c1cc1occc12	HCMV inh -69.1 (no result: CHX counter, Pf growth 96h, Pf growth 48h, Shiga toxin inh, HCV inh)
CC(=NCC1CCCO1)C1=C(O)CC(C)(C)CC1=O (stereo unspecified)	HCMV inh -62.4
O=C(Nc1ccccc1F)C1CCCN(S(=O)(=O)c2ccccc2)C1 (stereo unspecified)	HCV inh inconclusive
CC(C)CN(CCNC(=O)c1cc(-c2ccc(Cl)s2)nc2ccccc12)CC(C)C	none (no result: CHX counter, Pf growth 96h, Pf growth 48h, Shiga toxin inh, HCV inh)
Cc1ccc2c(c1)N(C(=O)CCC(=O)NCCCN1CCOCC1)CC(C)O2 (stereo unspecified)	HCMV inh -65
CC(C)N1CCC(N2CCN(Cc3ccc(-c4ccc(Cl)cc4)o3)CC2CCO)CC1 (stereo unspecified)	Pf growth 96h inconclusive, Pf growth 48h 2.33µM, HCV inh 3.98µM
C=CCn1c(SC(C)C(=O)c2c(N)n(C)c(=O)n(C)c2=O)nnc1-c1ccoc1C (stereo unspecified)	Pf growth 96h 8.3µM, Pf growth 48h 12µM (no result: CHX counter, Shiga toxin inh)
C=CCn1c(CC(=O)OC)csc1=Nc1ccc(C(C)=O)cc1	CHX counter 33, Pf growth 96h inconclusive, Shiga toxin inh 63
Cc1cc(C(=O)OCc2nnc(-c3ccccc3)o2)c(C)n1-c1ccccc1	HCV inh 14.1µM
C=CCc1cc(Cl)ccc1OCCCn1ccnc1	Pf growth 96h inconclusive, Pf growth 48h inconclusive, HCV inh inconclusive
CCOc1ccc2[nH]c3c(N4CCC5(CC4)OCCO5)ncnc3c2c1	Pf growth 96h 12µM, Pf growth 48h inconclusive, HCV inh inconclusive
O=C(/C=C/c1ccccc1)NCc1ccc2c(c1)OCO2	CHX counter 22.1
Nc1ccccc1-c1ccccc1N	HCMV inh inconclusive
O=c1c2ccccc2nnn1CSc1ccc2c(c1)OCCO2	CHX counter 52.3, Shiga toxin inh 26.4
O=C(NCc1cccc(Br)c1)C1CC(c2ccc(C(F)(F)F)cc2)=NO1 (stereo unspecified)	none (no result: CHX counter, Pf growth 96h, Pf growth 48h, Shiga toxin inh)
Cc1ccccc1Cn1c(SCc2ccc(C(=O)NC(C)c3ccccc3)cc2)nc2ccncc21 (stereo unspecified)	none (no result: CHX counter, Pf growth 96h, Pf growth 48h, Shiga toxin inh, HCV inh)
CCCC12CN(C(=O)c3ccc([N+](=O)[O-])cc3)CC(C)(CN(C(=O)c3ccc([N+](=O)[O-])cc3)C1)C2=O	Pf growth 96h 10µM, Pf growth 48h 12µM, HCV inh inconclusive
CCN(CC(=O)Nc1c(F)cccc1F)C(=O)c1cc(S(=O)(=O)N2CCOCC2)ccc1N1CCCC1	Pf growth 96h inconclusive (no result: CHX counter, Shiga toxin inh)
CCN1CCN(C(=O)COCc2cc(-c3ccc4c(c3)OCO4)on2)CC1	CHX counter 22
O=C(OCn1ncc(Br)c(Br)c1=O)c1c(F)cccc1F	CHX counter 17, Pf growth 48h inconclusive, HCV inh 2.8µM (no result: Pf growth 96h, HCMV inh)
CC(=O)OC1CC(OC2C(O)CC(OC3C(O)CC(OC4CCC5(C)C(CCC6C5CCC5(C)C(C7=CC(=O)OC7)CCC65O)C4)OC3C)OC2C)OC(C)C1OC1OC(CO)C(O)C(O)C1O (stereo unspecified)	HCV inh 0.79µM, HCMV inh -98 (no result: CHX counter, Pf growth 96h, Pf growth 48h, Shiga toxin inh)
O=C(Nc1ccccc1)OCc1cncs1	Shiga toxin inh 32
O=C(Oc1c(Br)cc([N+](=O)[O-])cc1Br)c1cccnc1	Pf growth 96h 6.57µM
Cc1cccc(OCC(=O)Nc2ccc(S(=O)(=O)N3CCCC3)cc2)c1	Pf growth 48h inconclusive
Oc1c(C=NCc2ccc(F)cc2)[nH]c2ccc(Br)c(Cl)c12	Pf growth 48h 2.62µM (no result: Pf growth 96h)
Brc1cc(Cc2nnc(-c3ccccc3)o2)c(Br)s1	CHX counter 14.0, Pf growth 48h inconclusive
COc1ccc(-c2c(C)c3cc(O)ccc3oc2=O)cc1	CHX counter 18, Pf growth 96h inconclusive, Pf growth 48h inconclusive
CCc1ccccc1N(C)C(=O)c1cnc(N2CCOCC2)c2ccccc12	none (no result: CHX counter, Pf growth 96h, Pf growth 48h, Shiga toxin inh, HCV inh)
COc1ccc(N2CCN(C(=O)CN3C(=O)CSc4c3c(C)nn4-c3ccccc3)CC2)cc1	none (no result: CHX counter, Pf growth 96h, Pf growth 48h, Shiga toxin inh, HCV inh)
Cc1ccc(S(=O)(=O)Cn2nnnc2CN2CCCC3(CCCCC3)C2)cc1	Pf growth 48h 13.1µM, HCMV inh -68.3 (no result: Pf growth 96h)
COc1ccc(/C=N/N2C(=O)C3C4C=CC(C4)C3C2=O)cc1[N+](=O)[O-] (stereo unspecified)	none
COc1cccc(CNc2nc3cc(-c4cscc4C)sc3c(=O)n2C)c1	none (no result: CHX counter, Pf growth 96h, Pf growth 48h, Shiga toxin inh, HCV inh)
